Test results taken from PubChem BioAssay AID1159580 (chemical genetic matrix, 2015).
Values joined by “and” are separate entries in the source; they are usually repeats but may differ in a detail not shown here. Equal entries are not always repeated. Hit rate of the full screen: of about 5,500 compounds, about 2,000 (36%) were called active. Roughly 18% stayed inconclusive and do not appear here. Rule as the data show it: active = normalized growth mostly below about 0.91 (no sharp cut-off); inconclusive = no clear call, values can overlap the other calls; inactive = mostly above about 0.92. The list shows a part of the results.

Assay: chemical genetic growth profiling, strain panel (AID 1159580);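 also: tested at 20 µM; growth read once vehicle control cultures reached saturation at 30 °C; 1 = growth at the plate median or of vehicle wells; lower values mean less growth of the strain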
Conditions: S. cerevisiae deletion strains, growth OD

Measured: normalized growth

CCCc1nn(C)c2c(=O)[nH]c(-c3cc(S(=O)(=O)N4CCN(C)CC4)ccc3OCC)nc12
inactive: locus YAL013W, strain DEP1, active compounds read low 1.02 | locus YAL021C, strain ccr4, active compounds read low 0.991 | locus YAL026C, strain drs2, active compounds read low 0.988 | locus YAL030W, strain snc1, active compounds read low 0.997 | locus YBL061C, strain skt5, active compounds read low 0.989 | locus YBR009C, strain hhf1, active compounds read low 1 | locus YBR021W, strain FUR4, active compounds read low 1.05 | locus YBR023C, strain chs3, active compounds read low 0.988 | locus YBR171W, strain sec66, active compounds read low 0.99 | locus YBR229C, strain ROT2, active compounds read low 1.02 | locus YBR231C, strain swc5, active compounds read low 0.988 | locus YBR279W, strain paf1, active compounds read low 0.985 | locus YCL011C, strain gbp2, active compounds read low 0.987 | locus YCL016C, strain dcc1, active compounds read low 0.994 | locus YCL029C, strain bik1, active compounds read low 0.993 | locus YCL061C, strain MRC1, active compounds read low 0.981 | locus YCL069W, strain vba3, active compounds read low 0.992 | locus YCR088W, strain abp1, active compounds read low 0.983 | locus YDL005C, strain med2, active compounds read low 0.987 | locus YDL035C, strain GPR1, active compounds read low 1.03 | locus YDL040C, strain nat1, active compounds read low 0.991 | locus YDL074C, strain BRE1, active compounds read low 1.07 | locus YDL101C, strain DUN1, active compounds read low 1.02 | locus YDL134C, strain PPH21, active compounds read low 1.03 | locus YDL185W, strain tfp1, active compounds read low 1 | locus YDL192W, strain arf1, active compounds read low 0.989 | locus YDR001C, strain nth1, active compounds read low 0.989 | locus YDR069C, strain doa4, active compounds read low 0.991 | locus YDR101C, strain arx1, active compounds read low 0.991 | locus YDR137W, strain rgp1, active compounds read low 0.986 | locus YDR150W, strain NUM1, active compounds read low 1.02 | locus YDR159W, strain sac3, active compounds read low 1 | locus YDR162C, strain NBP2, active compounds read low 1.01 | locus YDR195W, strain ref2 0.978 | locus YDR297W, strain sur2, active compounds read low 0.991 | locus YDR318W, strain mcm21, active compounds read low 1 | locus YDR334W, strain swr1, active compounds read low 0.989 | locus YDR335W, strain msn5, active compounds read low 0.993 | locus YDR388W, active compounds read low 0.962 | locus YDR392W, strain spt3, active compounds read low 0.989 | locus YDR502C, strain sam2, active compounds read low 0.99 | locus YEL003W, strain gim4, active compounds read low 0.995 | locus YEL037C, strain rad23, active compounds read low 0.992 | locus YEL061C, strain CIN8 (second series), active compounds read low 0.988 | locus YEL061C, strain CIN8, active compounds read low 1.02 | locus YER015W, strain faa2, active compounds read low 0.994 | locus YER016W, strain bim1, active compounds read low 0.988 | locus YER110C, active compounds read low 0.974 | locus YER111C, strain swi4, active compounds read low 0.989 | locus YER155C, strain BEM2 (second series), active compounds read low 0.987 | locus YER155C, strain BEM2, active compounds read low 1.01 | locus YER167W, strain BCK2, active compounds read low 1.03 | locus YFR010W, strain ubp6, active compounds read low 0.98 | locus YGL078C, strain dbp3, active compounds read low 0.985 | locus YGL086W, strain mad1, active compounds read low 0.992 | locus YGL167C, strain pmr1, active compounds read low 1 | locus YGL173C, strain kem1, active compounds read low 0.983 | locus YGL227W, strain vid30, active compounds read low 0.988 | locus YGL240W, strain doc1, active compounds read low 1 | locus YGL248W, strain PDE1, active compounds read low 1.02 | locus YGL253W, strain hxk2, active compounds read low 0.995 | locus YGR078C, strain PAC10, active compounds read low 1.04 | locus YGR135W, strain pre9, active compounds read low 0.995 | locus YGR229C, strain SMI1, active compounds read low 1.03 | locus YGR252W, strain gcn5, active compounds read low 0.953 | locus YHR013C, strain ard1, active compounds read low 0.956 | locus YHR027C, strain rpn1, active compounds read low 0.992 | locus YHR030C, strain SLT2, active compounds read low 1.02 and 1.03 | locus YHR079C, strain IRE1 (second series), active compounds read low 0.991 | locus YHR079C, strain IRE1, active compounds read low 1.05 | locus YHR094C, strain hxt1, active compounds read low 0.995 | locus YHR129C, strain ARP1, active compounds read low 1.02 | locus YHR142W, strain chs7, active compounds read low 0.99 | locus YHR200W, strain rpn10, active compounds read low 1 | locus YIL066C, strain RNR3, active compounds read low 1.03 | locus YIL073C, strain SPO22, active compounds read low 1.06 | locus YIL125W, strain kgd1, active compounds read low 0.994 | locus YIR030C, strain dcg1, active compounds read low 0.997 | locus YJL092W, strain hpr5, active compounds read low 0.99 | locus YJL095W, strain BCK1 (second series), active compounds read low 0.986 | locus YJL095W, strain BCK1, active compounds read low 1.04 and 1.01 | locus YJL115W, strain asf1, active compounds read low 0.993 | locus YJL129C, strain trk1, active compounds read low 0.995 | locus YJL134W, strain LCB3, active compounds read low 1.01 | locus YJL154C, strain vps35, active compounds read low 0.988 | locus YJL164C, strain tpk1, active compounds read low 0.999 | locus YJL166W, strain qcr8, active compounds read low 0.991 | locus YJL168C, strain set2, active compounds read low 0.995 | locus YJL187C, strain SWE1 (second series), active compounds read low 1.02 | locus YJL187C, strain SWE1, active compounds read low 0.991 | locus YJR043C, strain POL32, active compounds read low 1.04 | locus YJR066W, strain TOR1, active compounds read low 0.981
